From publication PMC4336329 (PLoS ONE, 2015)
Out of some 310,000 compounds screened, about 14,000 (4.5%) showed an effect of 50% or more. The effect is printed as a negative number. For the sample, strong results were picked, then their nearest neighbours and some compounds at random.

Each compound was assayed against human ether-à-go-go-related gene (hERG) potassium channel (human, UniProt Q12809) (assay: primary screen, population patch clamp on CHO cells stably expressing hERG; higher = less effect of the substance).
human ether-à-go-go-related gene (hERG) potassium channel, sequence (Q12809 whole entry, looked up): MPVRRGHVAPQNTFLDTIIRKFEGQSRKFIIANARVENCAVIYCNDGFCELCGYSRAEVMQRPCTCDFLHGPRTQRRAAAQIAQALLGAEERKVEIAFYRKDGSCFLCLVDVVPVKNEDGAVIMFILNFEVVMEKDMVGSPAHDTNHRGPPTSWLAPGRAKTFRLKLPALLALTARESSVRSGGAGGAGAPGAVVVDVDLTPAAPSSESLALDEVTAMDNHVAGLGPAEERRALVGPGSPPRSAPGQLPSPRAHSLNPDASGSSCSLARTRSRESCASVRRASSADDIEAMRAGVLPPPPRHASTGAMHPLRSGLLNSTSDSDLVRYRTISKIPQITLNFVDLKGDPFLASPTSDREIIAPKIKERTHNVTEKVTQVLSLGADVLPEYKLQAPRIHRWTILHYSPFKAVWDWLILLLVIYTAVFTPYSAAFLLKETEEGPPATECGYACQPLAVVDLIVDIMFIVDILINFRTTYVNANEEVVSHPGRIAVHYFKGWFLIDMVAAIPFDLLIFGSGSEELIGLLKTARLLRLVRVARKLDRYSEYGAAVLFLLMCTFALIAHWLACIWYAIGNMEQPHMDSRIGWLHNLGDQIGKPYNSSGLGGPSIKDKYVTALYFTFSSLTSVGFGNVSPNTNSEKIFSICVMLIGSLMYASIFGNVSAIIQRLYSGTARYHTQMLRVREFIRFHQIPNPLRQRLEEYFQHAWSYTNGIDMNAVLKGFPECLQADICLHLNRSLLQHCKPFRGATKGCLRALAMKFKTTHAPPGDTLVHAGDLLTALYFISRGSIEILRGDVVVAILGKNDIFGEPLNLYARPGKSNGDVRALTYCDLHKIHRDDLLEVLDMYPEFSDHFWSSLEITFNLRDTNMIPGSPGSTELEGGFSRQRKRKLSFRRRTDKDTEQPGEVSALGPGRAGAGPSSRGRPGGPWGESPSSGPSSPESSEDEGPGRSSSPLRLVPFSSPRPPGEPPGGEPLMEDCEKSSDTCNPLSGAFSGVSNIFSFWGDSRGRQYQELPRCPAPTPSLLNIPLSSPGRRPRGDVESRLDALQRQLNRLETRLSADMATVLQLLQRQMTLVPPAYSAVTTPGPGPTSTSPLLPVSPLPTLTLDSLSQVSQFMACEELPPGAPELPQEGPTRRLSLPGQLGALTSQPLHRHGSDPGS
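Further: peak tail current of the secondary pulse compared with the same well before compound.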

Row | Structure (SMILES) | hERG current change (%, negative = inhibition) at 10uM [%]
1 | O=C(NCC1CCCO1)c1ccc(-c2cccc(C(F)(F)F)c2)o1 (centres unmarked) | -16.2
2 | CCOC(=O)N1CCN(C(=O)CN(c2cc(Cl)ccc2OC)S(=O)(=O)c2ccccc2)CC1 | -19.4
3 | O=S(=O)(c1ccccc1F)N1CCC(c2nc3ccccc3[nH]2)CC1 | -13.3
4 | C=CCn1cc(C(=O)OC)c(=O)c2cc(S(=O)(=O)N3CCC(C)CC3)ccc21 | -39
5 | CCOc1ccc(OCc2cccc(C(=O)N(CC)CC)c2)cc1 | -67.6
6 | CC(C)(C)OC(=O)NCCc1nnc(SCC(=O)Nc2cccc(Cl)c2)o1 | 6.91
7 | CC(C)c1ccc(Nc2nnc(SCC(=O)c3nnc(-c4ccccc4)o3)s2)cc1 | 22.2
8 | CC(=O)N1c2ccc(S(=O)(=O)NC(CC(=O)O)c3ccc(Br)cc3)cc2CC1C (centres unmarked) | 22.3
9 | CC(C)Cn1c(SCC(=O)N2CCN(C(=O)c3ccco3)CC2)nc2ccccc2c1=O | -73.2
10 | CCCCn1c(CCNC(=O)CC)nc2ccccc21 | -11.2
11 | COc1ccc(/C=N\NC(=O)c2ccccc2F)cc1COc1ccc(F)cc1 | 27.1
12 | CCOC(=O)c1c(CN2CCN(CC#N)CC2)n(C)c2cc(Br)c(OC)cc12 | 10.9
13 | CCOc1ccc(C2c3[nH]c4ccccc4c3CCN2Cc2cn(CC)nc2C)cc1 (centres unmarked) | -63.6
14 | O=C(CCCN1C(=O)C2CCCCN2C1=O)N1CCN(c2ccc([N+](=O)[O-])cc2)CC1 (centres unmarked) | -74.7
15 | O=c1c2ccccc2oc2ccc(-c3ccc4[nH]ccc4c3)cc12 | -2.53
16 | OC(COc1cccc2ccccc12)CN1CCN(c2ccccc2Cl)CC1 (centres unmarked) | -50.2
17 | CN1CCN(c2ccccc2NC(=O)c2cccs2)CC1 | -47.5
18 | CC(NC(=O)c1ccc(Cl)cc1)C1CC2CCC1C2 (centres unmarked) | 2.08
19 | CC1(C)C(=O)C=C[C@]2(C)[C@H]3CC[C@@]4(C)[C@H](c5ccoc5)OC(=O)[C@H]5O[C@]54[C@]3(C)[C@H](O)C[C@@H]12 | 8.63
20 | COc1ccc(OC)c2c1C(=O)c1ccccc1C2=O | -5.81
21 | COc1ccc(S(=O)(=O)Oc2ccc(C(=S)N3CCOCC3)cc2OC)cc1 | -0.365
22 | COc1cccc(NC(=O)C(Sc2nc3ccccc3c(=O)n2CC(C)C)c2ccccc2)c1 (centres unmarked) | 11.8

Row | Structure (SMILES) | hERG current change (%, negative = inhibition) at 10uM [%]
23 | O=C(N/C(=C/c1cccc([N+](=O)[O-])c1)C(=O)N1CCCC1)c1ccccc1 | -46
24 | CC(=O)c1csc(CS(=O)(=O)c2ccccn2)n1 | 5.4
25 | COc1ccc(-c2oc(NC(=O)c3ccc(C)cc3)c(C#N)c2-c2ccc(OC)cc2)cc1 | -11.6
26 | Cc1ccc(CNC(=O)CN(c2cccc([N+](=O)[O-])c2)S(C)(=O)=O)cc1 | 0.796
27 | Br.CC1CCN(Cc2nnnn2-c2cccc([N+](=O)[O-])c2)CC1 | -10.8
28 | Cn1ccnc1SCCNC(=O)CCc1nnc(CCc2ccccc2)o1 | -10.2
29 | C/C(Cl)=C/Cn1c(SC(C)C)nc2c1c(=O)[nH]c(=O)n2C | -6.63
30 | O=C(O)/C(=C\c1ccc2ccccc2c1)c1cccc2ccccc12 | 6.53
31 | c1ccc2nc3c(nc2c1)c1ccccc1n3CCN1CCOCC1 | -48.5
32 | O=C1CSC(=S)N1Cc1cccnc1 | -2.25
33 | CCOC(=O)C1CCN(CCC(=O)Nc2cc(C)ccc2C)CC1 | -10.7
34 | COc1ccc(N2C(=O)CC(N3CCN(C4CCc5ccccc5C4)CC3)C2=O)cc1 (centres unmarked) | -61.7
35 | COc1ccc(-c2nnc(SC(C)C(=O)NCc3ccc4c(c3)OCO4)n2Cc2ccco2)cc1 (centres unmarked) | -55.1
36 | COc1cccc(CNC(=O)CCC2CCCN(C(=O)CCc3c(C)noc3C)C2)c1 (centres unmarked) | -2.56
37 | N#Cc1nc(COc2ccc(F)cc2)oc1N1CCCC1 | -46.7
38 | CCOC(=O)N1CCC(NC(=O)c2ccc3c(=O)n4c(nc3c2)CCCC4)CC1 | 12
39 | CCOC(=O)C1(C)C=C(Nc2ccccc2)C(=O)N1c1ccccc1 (centres unmarked) | 25.7
40 | CCN(Cc1ccncc1)Cc1ccc(OC)cc1OC.O=C(O)C(=O)O | -51.4
41 | Cc1ccc(C)c(NC(=O)c2ccc3nccnc3c2)c1 | 2.6
42 | O=C1CCN(CCc2ccccc2)CCN1[C@H](CO)Cc1ccccc1 | -44.4
43 | CCc1ccccc1OCCCCN1CCCC1.O=C(O)C(=O)O | -40
44 | CN1CC(=O)N=C1N | 8.56

Row | Structure (SMILES) | hERG current change (%, negative = inhibition) at 10uM [%]
45 | Cc1cc(=O)c2cc(Br)ccc2n1CC(=O)NCc1ccccc1 | -12.8
46 | Cc1cccc(/C=N/NC(=O)C2CCCNC2=O)c1 (centres unmarked) | 19
47 | O=C(CCN1C(=O)C2C3C=CC(C3)C2C1=O)N1CCN(c2ccc([N+](=O)[O-])cc2)CC1 (centres unmarked) | -81.2
48 | O=C(c1ccccc1)N1N=C(c2ccccc2)CC1c1ccccc1[N+](=O)[O-] (centres unmarked) | 13.4
49 | CCC/C=C(\CCC)C(NS(=O)(=O)c1ccc(C(F)(F)F)cc1)c1ccccc1 (centres unmarked) | 15.5
50 | O=C(N/N=C/c1ccc[nH]1)c1ccccc1[N+](=O)[O-] | 19.9
51 | COc1ccc(S(=O)(=O)N2CCN(CCOc3ccc(Br)cc3)CC2)cc1OC | -12.8
52 | CCC1C(=O)N=C(SCC(=O)Nc2ccc(C)cc2)N(c2ccccc2)C1=O (centres unmarked) | 19.4
53 | COc1ccccc1N1CCN(C(=O)c2sc3ncnc(N4CCN(c5ccccn5)CC4)c3c2C)CC1 | -18.8
54 | CC1(C)CC(=O)C2=C(C1)N(c1ccccc1C#N)C(N)=C(C#N)C2c1cccs1 (centres unmarked) | -13
55 | COc1ccc(OC)c(CN2CCN(c3ccccc3OC)CC2)c1 | -32.7
56 | Cc1ccc(NCc2nnc(SCc3ccc(C#N)cc3)n2Cc2ccco2)c(C)c1 | -70.8
57 | COc1ccc(C)cc1NC(=O)C1CCCN(S(=O)(=O)c2ccc(-n3cnnn3)cc2)C1 (centres unmarked) | -69.8
58 | CCn1c(SCC(=O)Nc2ccccc2Cl)nnc1C1CC1 | 6.78
59 | COc1cccc(-c2nn(-c3ccccc3)cc2CN(C)C(C)c2ccncn2)c1 (centres unmarked) | -15.6
60 | CC(=O)N1CCN(CC(O)Cn2c3ccccc3c3ccccc32)CC1 (centres unmarked) | 7.81
61 | O=c1[nH]c2ccccc2c2nc(-c3cccc(S(=O)(=O)N4CCCC4)c3)nn12 | 21.2
62 | COc1cccc(CN(C)Cc2nc3cc(C(F)(F)F)ccc3c(=O)[nH]2)c1 | -3.19
63 | O=C(CCCOc1ccc(Cl)cc1Cl)N1CCc2ccccc2C1 | 12
64 | COC(=O)c1ccc(N2CCN(C)CC2)c(NC(=O)COc2cccc(C)c2)c1 | -18.9
65 | COc1ccccc1/C=C1\SC(=S)N(CCC(=O)NCCc2ccc(O)cc2)C1=O | 15.1
66 | CCOCCCNC(=O)CN1N=C(c2ccc(C)cc2)CCC1=O | -73.9

Row | Structure (SMILES) | hERG current change (%, negative = inhibition) at 10uM [%]
67 | Cc1ccccc1NC(=O)C[n+]1cc(-c2ccccc2)n2c1CCC2.[Cl-] | 12.9
68 | C=CCNC(=O)C1CC2Cn3c(nc4cc(Cl)c(Cl)cc43)C2N1C (centres unmarked) | -35.4
69 | Cc1cc(N2CCCC2)nc2ccc(NC(=S)NCCCOC(C)C)cc12 | -83.4
70 | O=C(Nc1nccs1)c1nc(-c2ccccc2)n(-c2ccccc2)n1 | 6.62
71 | Cc1cc(N2CCN(C)CC2)nc(-c2ccccc2O)n1 | -41.9
72 | Cc1ccc(NC(=O)CCN2C(=O)C3CCCCC3C2=O)c(O)c1 (centres unmarked) | 11.9
73 | Cc1cc2nc(C)n(CCCN)c2cc1C.Cl | -0.0557
74 | Cc1ccc(NC(=O)C(OC(=O)c2ccc(NC(N)=O)cc2)c2ccccc2)cc1Cl (centres unmarked) | -3.17
75 | Cc1ccc(-n2ncc3c2CC(C)(C)CC3NC(=O)c2ccncc2)cc1 (centres unmarked) | -72.2
76 | N#Cc1ccc(Cn2ccnc2C(=O)Nc2ccccc2)cc1 | -87
77 | CN(Cc1ccc(F)cc1)C(=O)c1ccc(NS(=O)(=O)c2ccc3[nH]c(=O)[nH]c3c2)cc1 | 12.1
78 | CN=C1CN(O)C(c2ccccc2)=c2cc(Cl)ccc2=N1 | 18.6
79 | O=C1CC(c2ccco2)Cc2nc(N3CCc4ccccc4C3)ncc21 (centres unmarked) | -20.7
80 | O=C(Cc1ccccc1)N/N=C/c1ccc(S(=O)(=O)[O-])o1 | 26.2
81 | O=C(N/N=C/c1cn(-c2ccccc2)nc1-c1cccs1)c1ccncc1 | -10.2
82 | O=C(Cc1ccc([N+](=O)[O-])cc1)NC1CCCCCC1 | 7.55
83 | NC(=O)c1cc(-c2csc(-c3cccnc3)n2)ccc1O | 5.27
84 | COc1ccc([N+](=O)[O-])cc1NC(=O)CCN1CCN(C)CC1 | 16.3
85 | CC(C)n1nc(C(=O)NNC(=O)c2ccc(OC(F)F)cc2)c2ccccc2c1=O | -76.3
86 | O=C(CSc1nnnn1-c1ccc(Cl)cc1)NNC(=O)c1ccc([N+](=O)[O-])cc1 | -23.2
